PubChem BioAssay AID1159580 (chemical genetic matrix, 2015)
Several values for one entry are separate records, joined by “and”; a condition that tells them apart may be missing. Equal entries are not always repeated. Hit rate of the full screen: of about 5,500 compounds, about 2,000 (36%) were called active. About 18% were inconclusive and are not listed. Cut-off read from the data, not from the text of the source: active = normalized growth mostly below about 0.91 (no sharp cut-off); inconclusive = no clear call, values can overlap the other calls; inactive = mostly above about 0.92. The list shows a part of the results. Some structures have more than one record in an assay (separate samples or runs), and their calls can disagree.

Assay: chemical genetic growth profiling, strain panel (AID 1159580);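 note: tested at 20 µM; growth read once vehicle control cultures reached saturation at 30 °C; 1 = growth at the plate median or of vehicle wells; lower values mean less growth of the strain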
Settings: growth OD

Measured: normalized growth

CCN(CC)C(=S)SSC(=S)N(CC)CC
active: S. cerevisiae deletion strains, locus YKL009W, strain mrt4, stronger effect = lower value 0.606 | S. cerevisiae deletion strains, locus YKL068W, stronger effect = lower value 0.0556 | S. cerevisiae deletion strains, locus YKL085W, strain MDH1 (second series), stronger effect = lower value 0.0512 | S. cerevisiae deletion strains, locus YKL085W, strain MDH1, stronger effect = lower value 0.0512 | S. cerevisiae deletion strains, locus YKL160W, strain elf1, stronger effect = lower value 0.0678 | S. cerevisiae deletion strains, locus YKL190W, strain CNB1, stronger effect = lower value 0.0509 | S. cerevisiae deletion strains, locus YKR001C, strain vps1, stronger effect = lower value 0.0705 | S. cerevisiae deletion strains, locus YKR026C, strain gcn3, stronger effect = lower value 0.0628 | S. cerevisiae deletion strains, locus YKR091W, strain srl3, stronger effect = lower value 0.0583 | S. cerevisiae deletion strains, locus YLL001W, strain dnm1, stronger effect = lower value 0.0613 | S. cerevisiae deletion strains, locus YLL026W, stronger effect = lower value 0.0601 | S. cerevisiae deletion strains, locus YLL041C, strain sdh2, stronger effect = lower value 0.0577 | S. cerevisiae deletion strains, locus YLR027C, strain aat2, stronger effect = lower value 0.0572 | S. cerevisiae deletion strains, locus YLR039C, strain RIC1, stronger effect = lower value 0.0861 | S. cerevisiae deletion strains, locus YLR058C, strain SHM2, stronger effect = lower value 0.0583 | S. cerevisiae deletion strains, locus YLR102C, strain apc9, stronger effect = lower value 0.0612 | S. cerevisiae deletion strains, locus YLR113W, strain HOG1, stronger effect = lower value 0.133 | S. cerevisiae deletion strains, locus YLR221C, strain rsa3, stronger effect = lower value 0.0619 | S. cerevisiae deletion strains, locus YLR258W, strain gsy2, stronger effect = lower value 0.0609 | S. cerevisiae deletion strains, locus YLR262C, strain YPT6 (second series), stronger effect = lower value 0.0822 | S. cerevisiae deletion strains, locus YLR262C, strain YPT6, stronger effect = lower value 0.109 | S. cerevisiae deletion strains, locus YLR268W, strain sec22, stronger effect = lower value 0.061 | S. cerevisiae deletion strains, locus YLR320W, strain mms22, stronger effect = lower value 0.087 | S. cerevisiae deletion strains, locus YLR330W, strain CHS5, stronger effect = lower value 0.0617 | S. cerevisiae deletion strains, locus YLR342W, strain FKS1 (second series), stronger effect = lower value 0.0677 | S. cerevisiae deletion strains, locus YLR342W, strain FKS1, stronger effect = lower value 0.0645 | S. cerevisiae deletion strains, locus YLR357W, strain rsc2, stronger effect = lower value 0.119 | S. cerevisiae deletion strains, locus YLR370C, strain arc18, stronger effect = lower value 0.0622 | S. cerevisiae deletion strains, locus YLR371W, strain rom2, stronger effect = lower value 0.0655 | S. cerevisiae deletion strains, locus YLR384C, strain iki3, stronger effect = lower value 0.0605 | S. cerevisiae deletion strains, locus YLR418C, strain cdc73, stronger effect = lower value 0.0926 | S. cerevisiae deletion strains, locus YML016C, strain PPZ1, stronger effect = lower value 0.052 | S. cerevisiae deletion strains, locus YML032C, strain rad52, stronger effect = lower value 0.263 | S. cerevisiae deletion strains, locus YML120C, strain ndi1, stronger effect = lower value 0.0591 | S. cerevisiae deletion strains, locus YML124C, strain tub3, stronger effect = lower value 0.0572 | S. cerevisiae deletion strains, locus YMR058W, strain fet3, stronger effect = lower value 0.0624 | S. cerevisiae deletion strains, locus YMR078C, strain ctf18, stronger effect = lower value 0.073 | S. cerevisiae deletion strains, locus YMR125W, strain sto1, stronger effect = lower value 0.0735 | S. cerevisiae deletion strains, locus YMR129W, stronger effect = lower value 0.0588 | S. cerevisiae deletion strains, locus YMR205C, strain PFK2, stronger effect = lower value 0.088 | S. cerevisiae deletion strains, locus YMR223W, strain ubp8, stronger effect = lower value 0.0608 | S. cerevisiae deletion strains, locus YMR231W, strain pep5, stronger effect = lower value 0.0654 | S. cerevisiae deletion strains, locus YMR263W, strain SAP30, stronger effect = lower value 0.0587 | S. cerevisiae deletion strains, locus YMR307W, strain GAS1, stronger effect = lower value 0.0974 | S. cerevisiae deletion strains, locus YNL067W, strain RPL9B, stronger effect = lower value 0.0505 | S. cerevisiae deletion strains, locus YNL071W, strain lat1, stronger effect = lower value 0.0618 | S. cerevisiae deletion strains, locus YNL128W, strain TEP1, stronger effect = lower value 0.0626 and 0.0798 | S. cerevisiae deletion strains, locus YNL153C, strain GIM3, stronger effect = lower value 0.0777 | S. cerevisiae deletion strains, locus YNL175C, strain NOP13, stronger effect = lower value 0.342 | S. cerevisiae deletion strains, locus YNL183C, strain NPR1, stronger effect = lower value -0.00035 | S. cerevisiae deletion strains, locus YNL197C, strain WHI3, stronger effect = lower value 0.0658 | S. cerevisiae deletion strains, locus YNL209W, strain ssb2, stronger effect = lower value 0.06 | S. cerevisiae deletion strains, locus YNL224C, strain SQS1, stronger effect = lower value 0.179 | S. cerevisiae deletion strains, locus YNL233W, strain BNI4, stronger effect = lower value 0.0544 | S. cerevisiae deletion strains, locus YNL248C, strain rpa49, stronger effect = lower value 0.0771 | S. cerevisiae deletion strains, locus YNL250W, strain rad50, stronger effect = lower value 0.0637 | S. cerevisiae deletion strains, locus YNL271C, strain bni1, stronger effect = lower value 0.0645 | S. cerevisiae deletion strains, locus YNL298W, strain CLA4, stronger effect = lower value 0.0615 | S. cerevisiae deletion strains, locus YNL307C, strain MCK1, stronger effect = lower value 0.0703 | S. cerevisiae deletion strains, locus YNL322C, strain KRE1 (second series), stronger effect = lower value 0.0666 | S. cerevisiae deletion strains, locus YNR049C, strain mso1, stronger effect = lower value 0.0606 | S. cerevisiae deletion strains, locus YNR052C, strain pop2, stronger effect = lower value 0.138 | S. cerevisiae deletion strains, locus YOL006C, strain TOP1, stronger effect = lower value 0.104 | S. cerevisiae deletion strains, locus YOL012C, strain htz1 0.179 | S. cerevisiae deletion strains, locus YOR001W, strain rrp6, stronger effect = lower value 0.0666 | S. cerevisiae deletion strains, locus YOR061W, strain CKA2, stronger effect = lower value 0.0499 | S. cerevisiae deletion strains, locus YOR069W, strain VPS5, stronger effect = lower value 0.0518 | S. cerevisiae deletion strains, locus YOR070C, strain gyp1, stronger effect = lower value 0.0741 | S. cerevisiae deletion strains, locus YOR080W, strain dia2, stronger effect = lower value 0.0684 | S. cerevisiae deletion strains, locus YOR083W, strain WHI5 (second series), stronger effect = lower value 0.0704 | S. cerevisiae deletion strains, locus YOR083W, strain WHI5, stronger effect = lower value 0.0659 | S. cerevisiae deletion strains, locus YOR106W, strain vam3, stronger effect = lower value 0.0652 | S. cerevisiae deletion strains, locus YOR136W, strain idh2, stronger effect = lower value 0.0727 | S. cerevisiae deletion strains, locus YOR144C, strain elg1, stronger effect = lower value 0.803 | S. cerevisiae deletion strains, locus YOR184W, strain ser1, stronger effect = lower value 0.0638 | S. cerevisiae deletion strains, locus YOR231W, strain MKK1, stronger effect = lower value 0.117 | S. cerevisiae deletion strains, locus YOR265W, strain rbl2, stronger effect = lower value 0.0575 | S. cerevisiae deletion strains, locus YOR270C, strain vph1, stronger effect = lower value 0.0967 | S. cerevisiae deletion strains, locus YOR290C, strain snf2, stronger effect = lower value 0.627 | S. cerevisiae deletion strains, locus YOR316C, strain cot1, stronger effect = lower value 0.0596 | S. cerevisiae deletion strains, locus YPL051W, strain arl3, stronger effect = lower value 0.0672 | S. cerevisiae deletion strains, locus YPL055C, strain LGE1, stronger effect = lower value 0.0641 | S. cerevisiae deletion strains, locus YPL078C, strain atp4, stronger effect = lower value 0.0676 | S. cerevisiae deletion strains, locus YPL106C, strain sse1, stronger effect = lower value 0.103 | S. cerevisiae deletion strains, locus YPL240C, strain hsp82, stronger effect = lower value 0.0557 | S. cerevisiae deletion strains, locus YPL256C, strain CLN2, stronger effect = lower value 0.13 | S. cerevisiae deletion strains, locus YPR119W, strain clb2, stronger effect = lower value 0.0619 | S. cerevisiae deletion strains, locus YPR141C, strain kar3, stronger effect = lower value 0.0641 | S. cerevisiae deletion strains, locus YPR163C, strain tif3, stronger effect = lower value 0.0693 | S. cerevisiae deletion strains, locus YPR167C, strain met16, stronger effect = lower value 0.0622 | S. cerevisiae deletion strains, strain wtn01, stronger effect = lower value 0.0586 | S. cerevisiae strains, strain wild type, stronger effect = lower value 0.05
0.0528 (active) and 0.999 (inactive): S. cerevisiae deletion strains, locus YPL241C, strain CIN2, stronger effect = lower value
0.0635 (active) and 0.949 (inactive): S. cerevisiae deletion strains, locus YJR075W, strain HOC1, stronger effect = lower value
inactive: S. cerevisiae deletion strains, locus YOL147C, strain pex11, stronger effect = lower value 0.946
0.0502 (active) and 0.997 (inactive): S. cerevisiae deletion strains, locus YNL322C, strain KRE1, stronger effect = lower value
